Bioassay records (PubChem)
GSH fluor: compound fluorescence on glutathione beads, profiling panel, artefact control, biophysical, 488/530 nm, flow cytometry; fluorescence (KMESF) at 10 µM; AID 1776, 2009; 190,000 compounds, 0.25% hits; GSH beads flow cytometry, compound fluorescence 488/530 nm; stronger effect = higher value; in the data active = fluorescence above about 89;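 also: glutathione beads carrying GST-tagged Bcl family fusion proteins plus one bare bead set; values are compound well signal with DMSO vehicle wells as background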
RGS7-Gao reg: RGS7-Galphao binding modulators, primary screen, biochemical, multiplexed bead flow cytometry; Guanine nucleotide-binding protein G(o) subunit alpha (Homo sapiens), P09471; actives lie on both sides; binding response (% of control), % at 10 µM; 220,000 compounds, 0.35% hits; AID 1439, 2008; in the data active = binding response below about 49% or above about 150%; inconclusive = no clear call, values can overlap the other calls; inactive = in between;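 also: fluorescent Galphao held in activated GDP-AlF4 state binding bead-coupled RGS7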
Target sequence (P09471 whole entry, looked up): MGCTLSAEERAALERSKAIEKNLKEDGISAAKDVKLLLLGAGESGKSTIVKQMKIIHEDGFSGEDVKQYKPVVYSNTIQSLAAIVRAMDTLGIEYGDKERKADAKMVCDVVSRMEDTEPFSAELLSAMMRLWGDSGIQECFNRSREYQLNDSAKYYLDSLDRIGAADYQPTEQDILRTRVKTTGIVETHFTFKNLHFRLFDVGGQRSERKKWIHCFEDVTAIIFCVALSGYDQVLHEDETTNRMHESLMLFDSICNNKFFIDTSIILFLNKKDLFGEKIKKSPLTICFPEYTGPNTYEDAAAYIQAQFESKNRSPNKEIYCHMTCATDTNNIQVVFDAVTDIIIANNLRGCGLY
Avidin fluor: green autofluorescence of compounds with avidin beads – biophysical, 488/530 nm, flow cytometry, artefact control, profiling panel; compound fluorescence 488/530 nm; stronger effect = higher value; fluorescence (KMESF) at 10 µM; 220,000 compounds, 0.38% hits; in the data active = fluorescence above about 47
RGS4-Gao reg: modulators of RGS4 binding to Galphao, primary screen, biochemical, multiplexed bead flow cytometry; Guanine nucleotide-binding protein G(o) subunit alpha (Homo sapiens), P09471; actives lie on both sides; binding response (% of control), % at 10 µM; 220,000 compounds, 0.33% hits; in the data active = binding response below about 49% or above about 150%; inactive = in between;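 also: fluorescent Galphao activated with aluminum fluoride binding bead-coupled RGS4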
RGS8-Gao reg: RGS8-Galphao binding modulators, primary screen, biochemical, multiplexed bead flow cytometry | actives lie on both sides | response (percent of control binding), % at 10 µM | 220,000 compounds, 0.34% hits | AID 1423, 2008; in the data active = response below about 60% or above about 140%; inactive = in between;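 also: Galphao activated as the GDP aluminium fluoride complex binding bead-coupled RGS8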
RGS16-Gao HTS: modulators of RGS16 binding to Galphao, primary screen, biochemical, human proteins, multiplexed bead flow cytometry | 220,000 compounds, 0.38% hits | Regulator of G-protein signaling 16 (Homo sapiens) + Guanine nucleotide-binding protein … | bead-based flow cytometry RGS16-Galphao binding, fluorescence; actives lie on both sides | binding response (% of control), % at 10 µM | AID 1441, 2008;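 also: Galphao activated by GDP with aluminum fluoride before binding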
Target sequence (O15492 whole entry, looked up): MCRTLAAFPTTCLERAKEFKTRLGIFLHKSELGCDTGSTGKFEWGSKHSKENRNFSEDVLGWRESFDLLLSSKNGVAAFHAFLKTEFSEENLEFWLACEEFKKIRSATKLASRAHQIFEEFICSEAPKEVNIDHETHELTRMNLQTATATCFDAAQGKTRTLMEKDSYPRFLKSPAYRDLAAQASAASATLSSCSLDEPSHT
Target sequence (P09471 whole entry, looked up): as the sequence (P09471 whole entry, looked up) above
RGS-Gao: modulators of RGS–Galpha-o binding, primary screen, biochemical, multiplexed beads, flow cytometry, RGS4/7/8/16/19; AID 1504, 2009; multiplexed bead flow cytometry; 1,600 compounds, 99% hits; RGS4–Galpha-o binding response, % at 10 µM; shares compounds with RGS16-Gao HTS;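 also: fluorescently labeled Galpha-o bound to GDP with aluminium fluoride binding biotinylated RGS beads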
Biotin-avidin: disruption of biotin probe capture by avidin, counter-screen for RGS protein interaction modulators, biochemical, flow cytometry, bead-based. streptavidin beads, fluorescein-biotin binding. AID 1783, 2009. inhibition, % at 10 µM. 1,700 tested, under 10 active. shares compounds with RGS16-Gao HTS;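 active = inhibition above 50%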;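 also: median green fluorescence of gated singlet beads compared with DMSO control wells; 0% = DMSO wells and 100% = complete loss of bead fluorescence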
RGS8-Gao confirm: RGS8-Galphao binding modulators, confirmation, biochemical, multiplexed bead flow cytometry, single concentration. shares compounds with RGS16-Gao HTS. bead-based flow cytometry RGS8-Galphao binding, fluorescence; actives lie on both sides. binding response (% of control), % at 10 µM. 1,700 compounds, 3% hits. AID 1836, 2009; in the data active = binding response below about 72% or above about 130%; inactive = in between;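 also: Galphao activated as GDP AlF4 complex before binding bead RGS8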
RGS7-Gao confirm: RGS7-Galphao binding modulators, confirmation, biochemical, multiplexed bead flow cytometry, single concentration; shares compounds with RGS16-Gao HTS; bead-based flow cytometry RGS7-Galphao binding; actives lie on both sides; response (percent of control binding), % at 10 µM; 1,700 compounds, 7.8% hits; AID 1837, 2009; in the data active = response below about 75% or above about 130%; inactive = in between;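 also: fluorescent Galphao activated with GDP and aluminum fluoride binding bead-coupled RGS7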
RGS16-Gao conf: modulators of RGS16-Galphao protein binding, confirmation, biochemical, single concentration, multiplexed bead flow cytometry; shares compounds with RGS16-Gao HTS; bead-based flow cytometry; actives lie on both sides; response (% of control binding), % at 10 µM; 1,700 compounds, 4% hits; AID 1838, 2009; in the data active = response below about 74% or above about 130%; inactive = in between;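 also: Galphao activated as the GDP aluminium fluoride complex binding bead-coupled RGS16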
RGS4-Gao single: modulators of RGS4-Galphao protein binding, confirmation, biochemical, single concentration, multiplexed bead flow cytometry. shares compounds with RGS16-Gao HTS. actives lie on both sides. binding response (% of control), % at 10 µM. 1,700 compounds, 4% hits. AID 1840, 2009; in the data active = binding response below about 74% or above about 130%; inactive = in between
RGS19-Gao conf: regulators of RGS19-Galphao binding, confirmation, biochemical, single point, multiplexed bead flow cytometry; shares compounds with RGS16-Gao HTS; bead-based flow cytometry RGS19-Galphao binding; actives lie on both sides; response (percent of control binding), % at 10 µM; 1,700 compounds, 5% hits; in the data active = response below about 50% or above about 160%; inactive = in between;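 also: 100% = no compound control and 0% = blank background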
The depositor's hits bear a star; ? = inconclusive; / = no result given; [ ] = dose if it differs, or a comment. Compounds with a hit are over-represented: about 1.2% of the library has one in this group of screens. Unless noted, no rule for the calls is given here.

SMILES	GSH fluor	RGS7-Gao reg	Avidin fluor	RGS4-Gao reg	RGS8-Gao reg	RGS16-Gao HTS	RGS-Gao	Biotin-avidin	RGS8-Gao confirm	RGS7-Gao confirm	RGS16-Gao conf	RGS4-Gao single	RGS19-Gao conf
COc1cc(OC)c(-c2nc3c[n+](CC(=O)c4ccccc4)ccc3n2C)cc1OC	36	101	8	102	98	87	/	/	/	/	/	/	/
c1ccc2c(c1)OCCOCCOc1ccccc1OCCOCCO2	10	191*[activator]	2	187*[activator]	145*[activator]	75	/	1	109	116	114	104	143
COc1ccc(S(=O)(=O)N(C)c2ccc(C(=O)N3CCCCC3)cc2)cc1OC	/	?	9	96	98	107	/	/	/	/	/	/	/
Cc1cccc(OCC(=O)N2CCOCC2)c1	11	271*[activator]	277*	160*[activator]	97	123	/	0	101	95	103	101	101
CN(C)C(=O)NC(Nc1ccc(Cl)cc1Cl)C(Cl)(Cl)Cl (configuration not stated)	18	67	7	71	56*	17*	71*	2	95	89	89	89	92
COc1cc(NC(=O)CSc2nnc(C)s2)cc(OC)c1OC	19	102	8	103	101	103	/	/	/	/	/	/	/
COc1cc(C(=O)Nc2ccc3c(c2)CCN3C(C)=O)cc(OC)c1OC	34	186*[activator]	21	207*[activator]	109	170	/	0	107	112	111	106	118
COc1ccc(NC(=S)NCCc2c(C)[nH]c3ccc(OC)cc23)cc1	10	100	25	102	102	109	/	/	/	/	/	/	/
O=C(CSc1ccccc1)Nc1cc(S(=O)(=O)N2CCOCC2)ccc1N1CCOCC1	14	?	1	22*	15*	13*	/	-2	104	102	103	100	130
C[C@H](O)CC1=C[C@H](O)[C@@H](C)OC1=O	19	92	5	94	98	99	/	/	/	/	/	/	/
O=C(NCCCn1ccnc1)c1cc(S(=O)(=O)N2CCOCC2)ccc1F	12	100	22	99	98	99	/	/	/	/	/	/	/
CC1(C)COC2(OC1)C(=O)N(CN1CCOCC1)c1ccccc12	22	252*[activator]	124*	128	106	128	128*	0	99	96	99	101	90
N#CC1(NC(=O)CN2CCc3ccccc3C2)CCCC1	13	99	7	100	101	100	/	/	/	/	/	/	/
CCn1c(SCC(=O)Nc2cc(C(C)(C)C)nn2-c2ccccc2)nnc1-c1cccs1	18	185*[activator]	86*	110	96	91	110*	0	94	89	95	93	86
Cc1cc(NC(=O)c2ccc(C)s2)n(-c2nc3ccccc3[nH]2)n1	6	13*	-2	14*	12*	0.3*	/	0	95	87	90	92	92
CC1(C)CC(=O)C(C=NCC(N)=O)=C(O)C1	32	149	12	147	146*[activator]	151	147*	/	/	/	/	/	/
CC(C)(C)c1nnc2sc(SCC(=O)c3ccccc3)nn2c1=O	22	106	14	101	102	100	/	/	/	/	/	/	/
Cc1cc(-n2cc(Br)c(=O)[nH]c2=O)nc(-c2ccccc2)n1	/	?	9	100	99	97	/	/	/	/	/	/	/
O=C(O)c1ccccc1-c1ccccc1C(=O)NNc1ccc([N+](=O)[O-])cc1	/	?	6	99	101	100	/	/	/	/	/	/	/
Cc1ccc(C)c(N2CN(Cc3cccnc3)CNC2=S)c1	10	98	2	93	69	21*	93*	2	104	104	107	104	96
CN(C)c1cccc(C(=O)Nc2cc(C(F)(F)F)ccc2-n2cnc3ccccc32)c1	14	115	8	106	127	197*[activator]	106*	0	100	97	98	99	103
COC(=O)CC1C(=O)NCCN1C(=O)Nc1ccc(Cl)c(Cl)c1 (configuration not stated)	15	/	23	104	/	/	/	-1	102	99	99	102	87
CC1(C)N([O-])c2cc([N+](=O)[O-])ccc2[N+]1=O	/	?	0	84	29*	-9.3*	84*	/	/	/	/	/	/
O=C(Nc1nnc(SCc2ccc(F)cc2)s1)c1ccc2c(c1)C(=O)N(c1ccccc1Cl)C2=O	17	102	6	104	102	103	/	/	/	/	/	/	/
